Inconclusive results are not listed. Activity calls are given as the source filed them. Unless noted, the call rests on the fitted dose curve; in most records, active means well fitted inhibition curve with a large enough effect; inconclusive means small, poorly fitted or top-dose-only effect; inactive means flat fitted curve, though single readings scatter.
Experiments:
[1] = qHTS drug screen for cell cycle checkpoint inhibitors in PARPi-resistant BRCA-mutant ovarian cancer cell lines. (AID 1963452; calls by dose curve); settings: PEO1/OlaR viability, CellTiter-Glo luminescence, 96 h, stronger effect = lower value
Outline: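 PEO1, PEO4 and PEO1/OlaR ovarian cancer cells, 600 per well, exposed 96 h at 37C to a dilution series. Viability read by CellTiter-Glo luminescence, normalized to DMSO and empty wells; activity summarized as Z-AUC.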

[2] = qHTS profiling for inhibitors of Plasmodium falciparum proliferation (AID 504749); further: nearly all actives have a fitted effect of over 60% in size; further: potency means the concentration at half of the fitted maximal effect;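 on activity, negative = inhibition: 0% = DMSO vehicle and full inhibition = artemisinin control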; settings: P. falciparum in erythrocytes, SYBR Green DNA, 72 h
Outline: (§1)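 Infected RBCs, 0.3% parasitemia/2.5% Hct final; cpd 72 h, 37 C, 5% CO2; lysis buffer with saponin/triton/SYBR Green I, o/n RT dark; FI 485/535; norm. to artemisinin (0.29 uM) and DMSO.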

3D7 = assay: as above; settings: P. falciparum in erythrocytes, SYBR Green DNA, 72 h; series mostly up to 28.7 µM
Outline: as §1

7G8 = assay: as above; settings: P. falciparum in erythrocytes, SYBR Green DNA, 72 h; series mostly up to 28.7 µM
Outline: as §1

AA1029 = assay: as above; settings: P. falciparum in erythrocytes, SYBR Green DNA, 72 h; series mostly up to 28.7 µM
Outline: as §1

AS120 = assay: as above; settings: P. falciparum in erythrocytes, SYBR Green DNA, 72 h; series mostly up to 28.7 µM
Outline: as §1

ATS189 = assay: as above; settings: P. falciparum in erythrocytes, SYBR Green DNA, 72 h; series mostly up to 28.7 µM
Outline: as §1

ATS95 = assay: as above; settings: P. falciparum in erythrocytes, SYBR Green DNA, 72 h; series mostly up to 28.7 µM
Outline: as §1

C2A = assay: as above; settings: P. falciparum in erythrocytes, SYBR Green DNA, 72 h; series mostly up to 28.7 µM
Outline: as §1

CP185 = assay: as above; settings: P. falciparum in erythrocytes, SYBR Green DNA, 72 h; series mostly up to 28.7 µM
Outline: as §1

CP192 = assay: as above; settings: P. falciparum in erythrocytes, SYBR Green DNA, 72 h; series mostly up to 28.7 µM
Outline: as §1

CP194 = assay: as above; settings: P. falciparum in erythrocytes, SYBR Green DNA, 72 h; series mostly up to 28.7 µM
Outline: as §1

CP191 = assay: as above; settings: P. falciparum in erythrocytes, SYBR Green DNA, 72 h; series mostly up to 28.7 µM
Outline: as §1

[3] = qHTS for identification of novel therapeutic agents for treatment of microphthalmiaassociated transcription factor (MiT) renal cell carcinoma (RCC) (AID 1963991); settings: CellTiter-Glo, 48 h, stronger effect = lower value;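 further: curves scaled with 100% = DMSO viability and 0% = empty wells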
Outline: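 UOK109/UOK124/UOK145 (TFE3 fusions, three partners); 500 cells/well; MIPE v4.0, 1912 cpds, 11 conc.; 48 h, 37 C; CellTiter-Glo, 15 min RT; lum. Norm.: DMSO 100%, empty 0%.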

[4] = measured here: PEO1 parental Z-AUC
[5] = at 28.7 µM (top of the series), parasite line A
[6] = at 28.7 µM (top of the series), parasite line B
[7] = TFE3-RCC UOK109 viability, measured here: UOK109 Z-AUC
[8] = TFE3-RCC viability, measured here: UOK124 Z-AUC
[9] = TFE3-RCC viability, measured here: UOK145 Z-AUC
[10] = at 12.8 µM (top of the series), parasite line B

COc1ccc2nc(S(=O)Cc3ncc(C)c(OC)c3C)[nH]c2c1 (configuration not stated)
0.925: Z-AUC [1, 4]
1.02: Z-AUC ([1]; measured here: PEO4 Z-AUC)
inactive: Z-AUC [1] 1.57 | activity, negative = inhibition [2, 5] -18.6% | activity, negative = inhibition [2, 6] -6.81% | Potency (3D7) | Potency (AA1029) | Potency (AS120) | Potency (ATS189) | Potency (ATS95) | Potency (C2A) | Potency (CP185) | Potency (CP192) | Potency (CP194)
active: Potency (7G8) 10 µM

Cc1ccccc1C(OCCN(C)C)c1ccccc1 (configuration not stated)
inactive: activity, negative = inhibition [2, 5] -3.11% | activity, negative = inhibition [2, 6] 5.42% | Potency (3D7) | Potency (CP191) | Potency (CP192)
active: Potency (ATS95) 8.91 µM

Cc1c(C)c2c(c(C)c1O)CCC(C)(COc1ccc(CC3SC(=O)NC3=O)cc1)O2 (configuration not stated)
inactive: Z-AUC [1] 0.635 | activity, negative = inhibition [2, 5] -7.46% | Potency (3D7) | Potency (ATS95) | Potency (C2A) | Potency (CP185) | Potency (CP192)
0.844: Z-AUC ([1]; measured here: PEO4 Z-AUC)
0.564: Z-AUC [1, 4]
active: Potency (7G8) 10 µM

Cc1[nH]c(=O)c(C#N)cc1-c1ccc2nccn2c1
-0.575: Z-AUC [1, 4]
-0.131: Z-AUC ([1]; measured here: PEO4 Z-AUC)
inactive: Z-AUC [1] -0.546 | activity, negative = inhibition [2, 5] 5.44% | activity, negative = inhibition [2, 6] 15.3% | Potency (3D7) | Potency (7G8) | Potency (AA1029) | Potency (AS120) | Potency (ATS189) | Potency (ATS95) | Potency (C2A) | Potency (CP185) | Potency (CP191) | Potency (CP192) | Potency (CP194)

CCCc1nc2c(C)cc(-c3nc4ccccc4n3C)cc2n1Cc1ccc(-c2ccccc2C(=O)O)cc1
1.08: Z-AUC [1, 4]
0.729: Z-AUC ([1]; measured here: PEO4 Z-AUC)
inactive: Z-AUC [1] 0.748 | activity, negative = inhibition [2, 5] -11.3% | Potency (CP185)
active: Potency ([2]; parasite line B) 1.78 µM | Potency (3D7) 8.91 µM | Potency (7G8) 0.316 µM | Potency (AS120) 1.41 µM | Potency (ATS189) 0.794 µM | Potency (ATS95) 3.98 µM

CC(C[N+](C)(C)C)OC(N)=O (configuration not stated)
0.666: z-score [3, 8]
0.592: z-score [3, 7]
inactive: activity, negative = inhibition [2, 5] 8.36% | activity, negative = inhibition [2, 6] 9.26% | Potency (3D7) | Potency (7G8) | Potency (AA1029) | Potency (AS120) | Potency (ATS189) | Potency (ATS95) | Potency (C2A) | Potency (CP185) | Potency (CP191) | Potency (CP192) | Potency (CP194)
0.688: z-score [3, 9]

NNCCc1ccccc1
0.249: Z-AUC ([1]; measured here: PEO4 Z-AUC)
0.364: Z-AUC [1, 4]
inactive: Z-AUC [1] 0.52 | activity, negative = inhibition [2, 10] -6.84% | Potency (AA1029) | Potency (ATS189) | Potency (ATS95) | Potency (C2A) | Potency (CP185) | Potency (CP191) | Potency (CP192) | Potency (CP194)

Cc1[nH]c(=O)c(C#N)cc1-c1ccncc1
inactive: Z-AUC [1] -0.809 | activity, negative = inhibition [2, 5] -21.8% | activity, negative = inhibition [2, 6] -1.27% | Potency (3D7) | Potency (7G8) | Potency (AA1029) | Potency (AS120) | Potency (ATS189) | Potency (ATS95) | Potency (C2A) | Potency (CP185) | Potency (CP191) | Potency (CP192) | Potency (CP194)
-0.635: Z-AUC ([1]; measured here: PEO4 Z-AUC)
-0.611: Z-AUC [1, 4]

O=C(C=Cc1ccc(/C=C/C(=O)Nc2ccc(C3=NCCN3)cc2)cc1)Nc1ccc(C2=NCCN2)cc1
0.251: z-score [3, 7]
0.309: z-score [3, 9]
0.767: z-score [3, 8]

CNC[C@H](O)c1cccc(O)c1
0.496: Z-AUC ([1]; measured here: PEO4 Z-AUC)
inactive: Z-AUC [1] 0.649 | activity, negative = inhibition [2, 5] 6.65% | activity, negative = inhibition [2, 6] -11% | Potency (3D7) | Potency (7G8) | Potency (AA1029) | Potency (AS120) | Potency (ATS189) | Potency (ATS95) | Potency (C2A) | Potency (CP185) | Potency (CP191) | Potency (CP192) | Potency (CP194)
0.723: Z-AUC [1, 4]

N[C@@H]1CONC1=O
1.43: Z-AUC ([1]; measured here: PEO4 Z-AUC)
1.55: Z-AUC [1, 4]
inactive: Z-AUC [1] -0.0127 | activity, negative = inhibition [2, 5] -21% | activity, negative = inhibition [2, 6] -17% | Potency (3D7) | Potency (7G8) | Potency (AA1029) | Potency (AS120) | Potency (ATS189) | Potency (ATS95) | Potency (C2A) | Potency (CP185) | Potency (CP191) | Potency (CP192) | Potency (CP194)

CCOC(=O)C1=C[C@]2(CC)CCCN3CCc4c(n1c1ccccc41)[C@@H]32
active: Potency (7G8) 5.01 µM | Potency (AA1029) 10 µM | Potency (AS120) 8.91 µM | Potency (ATS95) 12.6 µM

N=c1nc(N2CCCCC2)cc(N)n1O
inactive: activity, negative = inhibition [2, 5] 6.18% | activity, negative = inhibition [2, 6] 18.3% | Potency (3D7) | Potency (7G8) | Potency (AA1029) | Potency (AS120) | Potency (ATS189) | Potency (ATS95) | Potency (C2A) | Potency (CP185) | Potency (CP191) | Potency (CP192) | Potency (CP194)

Clc1cccc(Cl)c1NC1=NCCN1
inactive: activity, negative = inhibition [2, 5] -1.81% | activity, negative = inhibition [2, 6] 0.0653% | Potency (3D7) | Potency (AA1029) | Potency (AS120) | Potency (ATS189) | Potency (ATS95) | Potency (C2A) | Potency (CP185) | Potency (CP191) | Potency (CP192) | Potency (CP194)

NCCc1ccc(O)c(O)c1
inactive: Z-AUC [1] 0.293 | activity, negative = inhibition [2, 5] -7.96% | activity, negative = inhibition [2, 6] 1.48% | Potency (3D7) | Potency (7G8) | Potency (AA1029) | Potency (AS120) | Potency (ATS189) | Potency (C2A) | Potency (CP185) | Potency (CP191) | Potency (CP192) | Potency (CP194)
0.902: Z-AUC [1, 4]
0.891: Z-AUC ([1]; measured here: PEO4 Z-AUC)

Nc1ccc(S(=O)(=O)Nc2ccnn2-c2ccccc2)cc1
2.1: z-score [3, 7]
1.56: z-score [3, 9]
0.571: z-score [3, 8]
inactive: activity, negative = inhibition ([2]; at 12.8 µM (top of the series), parasite line A) -1.36% | activity, negative = inhibition [2, 10] 3.8% | Potency (3D7) | Potency (7G8) | Potency (AA1029) | Potency (AS120) | Potency (ATS189) | Potency (ATS95) | Potency (C2A) | Potency (CP185) | Potency (CP191) | Potency (CP192) | Potency (CP194)

From PubChem BioAssay (NCATS)
